Test results as given in the supplement of paper PMC7393113.
± gives the standard deviation of the averaged measurements.

Tested on: iBMDM (immortalised mouse bone-marrow-derived macrophages), LPS-stimulated
Experiment: mitochondrial superoxide (MitoSOX fluorescence) fold increase over unstimulated control; higher = more LPS-induced mitochondrial ROS (less inhibition)
Conditions: inhibitor concentration: 500 nM, LPS: 100 ng/ml
In short: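 Mitochondrial superoxide was expressed as fold induction over untreated macrophages. Immortalised mouse bone-marrow-derived macrophages were pretreated with kinase inhibitors (500 nM) for 30 min, loaded with 1 μM MitoSox for 10 min and stimulated with LPS (100 ng/ml). MitoSox fluorescence (excitation 510 nm, emission 580 nm) was read hourly over 4 h, and the three replicates were averaged.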

Structure (SMILES)	mitochondrial superoxide (time after LPS: 1 h)	mitochondrial superoxide (time after LPS: 2 h)	mitochondrial superoxide (time after LPS: 4 h)
Cc1ccccc1-n1c(Cn2ncc3c(N)ncnc32)nc2cccc(C)c2c1=O	1.14 ± 0.012	1.25 ± 0.041	1.32 ± 0.04
CC(C)(C)c1cc(C=C(C#N)C#N)cc(Br)c1O	1.12 ± 0.029	1.16 ± 0.069	1.11 ± 0.063
Cn1cc(C2=C(c3cn(C4CCN(Cc5ccccn5)CC4)c4ccccc34)C(=O)NC2=O)c2ccccc21	1.7 ± 0.15	1.76 ± 0.18	1.92 ± 0.14
O=c1[nH]c2ccc(Cl)cc2c(N[C@@H]2CN3CCC2CC3)c1-c1nc2ccccc2[nH]1	1.2 ± 0.013	1.4 ± 0.045	1.68 ± 0.044
N#CC(C#N)=Cc1ccc(O)c(O)c1	1.364 ± 0.013	1.45 ± 0.055	1.666 ± 0.0094
COC[C@H]1OC(=O)c2coc3c2[C@@]1(C)C1=C(C3=O)[C@@H]2CCC(=O)[C@@]2(C)C[C@H]1OC(C)=O [Wortmannin]	1.4 ± 0.084	1.45 ± 0.05	1.78 ± 0.079
CC(C)(C)c1cc(C=C(C#N)C#N)cc(C(C)(C)C)c1O [Tyrphostin 9]	1.17 ± 0.033	1.21 ± 0.041	1.275 ± 0.0071
CCN1CCN(C(=O)Cc2ccc(Nc3ncc(F)c(Nc4ccc(C(=O)Nc5ccccc5Cl)cc4)n3)cc2)CC1 [Aurora A Inhibitor I]	1.17 ± 0.065	1.24 ± 0.014	1.32 ± 0.049
